The whole screen tested about 360,000 compounds, of which about 7,300 (2%) were called active. Cut-off read from the data, not from the text of the source: active = inhibition above about 50%; inactive = the rest. This excerpt belongs to a sample that is enriched for actives.

The test in a line: inhibitors of TWEAK-Fn14 signaling, primary screen, luciferase reporter cells, uHTS (AID 1159606). As to conditions: TWEAK-stimulated Fn14 reporter cells, luciferase luminescence, 8 h; at 10 µM; stronger effect = higher value. For orientation: In a reporter assay the amount or activity of a reporter protein is the signal.
By inhibition is commonly meant the change of the read-out against control, counted positive when it falls. Take `CCOC(=O)N1CCN(C(=O)C[C@@H]2C[C@@]3(C(=O)OC)CCCCC=C3N(CCC3=CCCCC3)C2=O)CC1`: the inhibition is -5.06% (inactive).
For `COc1ccc(CN(Cc2ccco2)S(=O)(=O)c2ccc(S(=O)(=O)N3CCCC3)cc2)cc1` the value was -30.2% (inactive).
With `O=C(Cc1ccc(Cl)cc1)NC1CCS(=O)(=O)C1` (stereo unspecified) the figure was -0.04% (inactive); with `CCCSC(=S)NC1CCS(=O)(=O)C1` (stereo unspecified), 78.9% (active).
With `CCCCC[C@H](C)N1C[C@@H](COCc2ccccc2)Oc2cc(N3CCC[C@@H]3CO)ccc2S1(=O)=O` the figure was 9.1% (inactive); with `O=C(CN1CCN(S(=O)(=O)c2ccc(F)cc2)CC1)NC1CC1`, 0.09% (inactive).
For the compound `Cc1nn(-c2ccc(F)cc2)c(Cl)c1/C=C(/CCC(=O)O)c1nc2ccccc2s1`, the inhibition is -0.77% (inactive).
With `O=C(Oc1ccc(-c2nc(-c3ccccn3)no2)cc1)c1ccccc1` the figure was 92.9% (active).
With `CCCc1c(-c2ccccc2F)ncn1Cc1ccccc1OC` the figure was 2.25% (inactive); with `COc1ccc2occ(C(=O)c3ccc(N=C(C)N(C)C)cc3)c2c1`, -30.2% (inactive); with `CCCCc1c(-c2ccc(Br)cc2)ncn1CCc1ccccc1OC`, 38.9% (inactive).
With `CCC(C)N1C(=O)S/C(=C/c2ccc(Sc3nc4ccccc4[nH]3)o2)C1=O` (stereo unspecified) the figure was 69.5% (active); with `CC(C)c1ccc(OCC(O)Cn2cnc3ccccc32)cc1` (stereo unspecified), -16.5% (inactive).
In the case of `COc1ccc(NC(=O)CC2C(=O)NC3CCCCC3N2C(=O)c2ccc(F)cc2)cc1` (stereo unspecified), the inhibition is 3.34% (inactive).
With `O=C(CNC(=O)c1cccnc1)N/N=C/c1cc(Br)c(O)c(Br)c1` the figure was -15.2% (inactive).
With `CC1(C)OC(=O)C2=C(C[C@@H](C3CC3)O[C@H]2c2ccc(Cl)cc2)O1`, the inhibition was 7.97% (inactive).
For `Cc1ccc(-c2c[n+](=O)c3c(n2[O-])CCC3)cc1` the value was -2.42% (inactive); for `COc1ccccc1-n1c(SCC(=O)Nc2ccc(Cl)cc2)nc(O)c(Cc2ccccc2)c1=O`, -7.18% (inactive).
For `COC(=O)c1cc(NC(=O)Cc2ccccc2[N+](=O)[O-])ccc1Cl` the value was -1.56% (inactive); for `CC1CCCCC1NC(=O)/C(C#N)=C/C=C/c1ccccc1[N+](=O)[O-]` (stereo unspecified), 84.9% (active).
With `CC(C)CN(C(=O)CSc1ncnc2sccc12)C1CCS(=O)(=O)C1` (stereo unspecified) the figure was 4.56% (inactive).
As to `COCCNc1nc(Nc2ccccc2Cl)c2sc(-c3ccccc3)cc2n1`, the inhibition was -18.2% (inactive).
With `O=C(Nc1ccc(Cl)cn1)c1ccc2c(c1)OCCO2` the figure was 66.8% (active); with `Cc1ccccc1CC1(CO)CCCN(Cc2ccc3c(c2)OCCO3)C1` (stereo unspecified), 6.31% (inactive); with `c1ccc2c(C[n+]3csc4ccccc43)cccc2c1`, -11.1% (inactive).
For `COc1ccc(CN2C(=O)C(CC(=O)NC3CCCCC3)CC(C(=O)N3CCOCC3)=C2C)cc1` (stereo unspecified) the value was -7.48% (inactive).
With `Cc1ccc(OCCCC(=O)Nc2ccc3c(c2)OCCO3)cc1` the figure was 63.9% (active); with `CC1(C)CC(=O)C=C(c2ccc(COC(=O)c3cc(F)cc(F)c3)cc2)C1=O`, -6.91% (inactive); with `Cn1c(=O)c2c(nc(Br)n2CCSc2nc3ccccc3o2)n(C)c1=O`, 7.06% (inactive).
Regarding `CN1C(=O)c2ccc(NC(=O)C3CCCCC3)cc2C1=O`, the inhibition is -18.9% (inactive).
For `Cc1ccc(Cn2nnc3c(=O)[nH]c(C4CCN(S(=O)(=O)/C=C/c5ccccc5)CC4)nc32)cc1` the value was 50.3% (active); for `Cc1cccc(CCNC(=O)Cn2ncc3c([nH]c4ccc(C)cc43)c2=O)c1`, -15.4% (inactive); for `CC(C)C[C@H]1CNC(=O)C(=O)N1C[C@H]1CCCN1C[C@H](Cc1ccc(O)cc1)N1C[C@H](CC(C)C)N(CC2CCCCCC2)C(=O)C1=O`, 1.64% (inactive).
`C[C@H]1COc2cc(N3CCSCC3)ccc2S(=O)(=O)N1`: the inhibition was -13.1% (inactive).
With `CC(=O)OCCN(CCCn1c(-c2ccncc2)nc2ccccc21)c1nc(-c2ccc(C)cc2)cs1` the figure was 4.36% (inactive).
`Cc1cc(C)c(C)c(S(=O)(=O)Nc2ccc(O)cc2)c1C`: the inhibition is 22.9% (inactive).
Turning to `COc1cc(NC(=O)COc2ccccc2Cl)ccc1NC(=O)C(C)C`, the inhibition is -5.09% (inactive).
With `CC1(C(=O)NS(=O)(=O)c2ccc3ccccc3c2)CCN1C(=O)C1(c2ccc(Cl)cc2)CCC1` (stereo unspecified) the figure was 17.7% (inactive); with `COC(=O)C1(C)CC1(c1ccccc1)c1ccccc1` (stereo unspecified), 7.44% (inactive); with `COC(=O)c1ccc2nc(-c3ccc(C)cc3)c(Cc3ccc(OC)cc3C)n2c1`, -18.1% (inactive).
For `COC(=O)c1ccccc1SC1CC(=O)N(c2cccc(C)c2)C1=O` (stereo unspecified) the value was -5.63% (inactive); for `Cn1nnc2cc(C(=O)NCCC3=CCCCC3)ccc21`, 51.2% (active).
Consider `O=C(O)Cc1ccc(NCc2ccccc2Cl)cc1`, for which the inhibition was 22.4% (inactive).
For `CC(=O)c1ccc(S(=O)(=O)N(C)CCCC(=O)N(C)Cc2ccccc2F)cc1` the value was 13.5% (inactive).
For `NC(N)=Nc1nc(-c2ccccc2)c2cc(Cl)ccc2n1` the value was -9.76% (inactive); for `CNS(=O)(=O)c1ccc(NC(=O)C2CC(=O)N(c3ccc(Cl)cc3)C2)cc1` (stereo unspecified), 14.4% (inactive); for `Cc1ccc(NC(=O)Nc2nnc(-c3ccncc3)s2)cc1`, 54.9% (active).
For `CCCCC(CC)C(=O)Nc1ccc(Cl)cn1` (stereo unspecified) the value was -8.67% (inactive).
Regarding `COc1ccc(C(=O)NC2CCCc3c2cnn3-c2cccc(C)c2C)c(OC)n1` (stereo unspecified), the inhibition is 57.5% (active).
For `CC1(C)CC(=O)C2=C(C1)N=C1SCCC(=O)N1C2c1ccc(C(F)(F)F)cc1` (stereo unspecified) the value was 1.88% (inactive); for `COc1cc(N2C(=O)c3ccccc3C2=O)c(Cl)cc1C(=O)OCC(=O)N1CCOCC1`, 16.7% (inactive).
In the case of `Cc1ccc(CN(CC(=O)NCC2CCCO2)S(=O)(=O)c2ccc(C)cc2)cc1` (stereo unspecified), the inhibition was 5.7% (inactive).
For `COCc1nnc(NC(=O)c2ccc3c(c2)OCO3)s1` the value was 14.7% (inactive); for `S=c1[nH]nc2c3c4c(sc3ncn12)CCCC4`, 3.72% (inactive).
With `Cc1cccc(C)c1NC(=O)CN1CCN(c2ccc(F)cc2)CC1` the figure was 0% (inactive); with `O=C(Nc1ccc2c(c1)CCC2)c1cccc(S(=O)(=O)N2CCN(c3ccc(F)cc3)CC2)c1`, 65% (active); with `Brc1ccc(-c2nn[nH]n2)cc1`, 5.03% (inactive).
For `CC(=O)C1C(c2ccc(Cl)cc2)c2c(n[nH]c2C)CC1(C)O` (stereo unspecified) the value was -9.34% (inactive); for `O=C1NC[C@H](CCCCN2C[C@H](Cc3ccc(O)cc3)N(CCc3ccccc3)C(=O)C2=O)N(CCc2ccccc2)C1=O`, 13.5% (inactive); for `COc1cccc2sc(N(CCCN(C)C)C(=O)CCS(=O)(=O)c3ccccc3)nc12`, 77.6% (active).
On to `CNC(=O)C(NC(=O)c1ccccc1)=C(C)C`, for which the inhibition was 4.65% (inactive).
With `NS(=O)(=O)c1cc(C(=O)NCCOc2ccccc2)c(Cl)cc1Cl` the figure was 3.06% (inactive); with `Cc1nc2cc(NCc3cccs3)ccc2n1C`, -6.1% (inactive).
With `O=C(Nc1ccccc1)Nc1nnc(COc2ccccc2F)s1`, the inhibition is -8.31% (inactive).
For `COc1ccc(C(c2nnnn2C2CCCC2)N2CCN(C/C=C/c3ccccc3)CC2)cc1` (stereo unspecified) the value was -2.02% (inactive); for `Cc1cc(C)cc(N(CCC#N)C(=O)CN2C(=O)NC3(CCCC3)C2=O)c1`, -2.17% (inactive).
For the compound `CCc1oc(-c2ccc(OC)cc2)c(C(=O)OCCCCCO)c1C(C)OCCO` (stereo unspecified), the inhibition is -8.4% (inactive).
With `COC(=O)c1ccccc1Oc1c(F)c(F)nc(N2CCOCC2)c1F` the figure was -14.1% (inactive).
With `CCCCNC(=O)CSc1nc2ccc(NC(=O)CSc3nnc(COc4ccccc4C)n3C)cc2s1`, the inhibition is -37.4% (inactive).
Take `CC(=O)Nc1ccc(NC(=O)C(C)OC(=O)c2ccccc2C(=O)c2ccc(Cl)c([N+](=O)[O-])c2)cc1` (stereo unspecified): the inhibition is 95.7% (active).
With `O=C(NCc1cccnc1)c1cc(C2CCCN(C(=O)C3CCCCC3)C2)on1` (stereo unspecified) the figure was -5.87% (inactive); with `CCC1(C)NC(=O)N(CC(=O)N2CCN(c3cccc(Cl)c3)CC2)C1=O` (stereo unspecified), 5.53% (inactive); with `CC(=O)N1CCN(S(=O)(=O)c2cccc(C(=O)NC3CCC(C)CC3)c2)CC1` (stereo unspecified), 3.88% (inactive).
As to `CCCc1cc(C(=O)Nc2ccc(C(=O)OC)cc2)cs1`, the inhibition was -11.7% (inactive).
For `COc1ccc(C(=O)Nc2ccccc2C(=O)N/N=C/c2ccc(O)c(OC)c2)cc1` the value was 103% (active).
For `COC(=O)c1cccc(C(=O)N2CCCC(Nc3ccc4c(c3)OCCO4)C2)c1` (stereo unspecified) the value was 13.2% (inactive); for `CCc1cccc(CC)c1NC(=S)NCc1ccc2[nH]c(C)cc2c1`, 12.3% (inactive); for `O=C(C(c1ccccc1)c1ccccc1)N1CCN(CC(O)COc2ccccc2)CC1` (stereo unspecified), 3.97% (inactive).
As to `Cc1noc(/C=C/c2ccco2)c1S(=O)(=O)N1CCC(C(=O)Nc2ccc(Cl)cn2)CC1`, the inhibition was 51% (active).
Take `COC(=O)[C@]12CCCCC=C1N(Cc1ccco1)C(=O)[C@H](CC(=O)NCCCCc1ccccc1)C2`: the inhibition is 16.9% (inactive).
`COc1ccc(/C=N/Nc2ccccc2C(=O)O)cc1`: the inhibition was 57% (active).
With `Clc1ccc(Cn2ncc3c(NCc4cccnc4)ncnc32)cc1` the figure was 31.4% (inactive).
For `CCOc1ccc(N2C(=O)CSC2=NC#N)cc1` the value was 11.8% (inactive); for `Cc1ccc(Cn2cc(CN3CC(N4CCN(C)CC4)CS3(=O)=O)nn2)cc1` (stereo unspecified), -2.98% (inactive); for `O=C(CCl)Nc1ccc(Sc2ccc(NC(=O)CCl)cc2)cc1`, -24.1% (inactive).
For `O=C(O)CCn1cc(/C=C/C(=O)c2ccc(Cl)cc2)c(-c2cccc(Br)c2)n1` the value was 66% (active); for `COc1ccc(CCNC(=S)NC(=O)/C=C/c2ccc(C)cc2)cc1OC`, -15.4% (inactive).
As for `COc1ccc(NC(=O)CCCNC(=O)Cn2cnc3sc4c(c3c2=O)CCCC4)cc1OC`, the inhibition was 4.82% (inactive).
For `O=C(OCC(=O)N1CCCC1)c1ccco1` the value was 70.7% (active); for `CC(Oc1ccc(Cl)cc1)c1ccnn1S(C)(=O)=O` (stereo unspecified), 8.92% (inactive); for `O=C(NCc1ccc(F)cc1)c1cc(C2CCCCN2C(=O)C2CCCCC2)on1` (stereo unspecified), 32.6% (inactive).

These data come from PubChem BioAssay AID1159606 (Sanford-Burnham Center for Chemical Genomics, 2016).
